# From PubChem BioAssay AID612 (The Scripps Research Institute Molecular Screening Center, 2007)
# In all, about 62,000 compounds went through this assay and about 420 (0.68%) were called active. The sample as a whole holds a higher share of actives than the screen did. A number with no mark means an inactive call.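 How the source made its calls: active means inhibition above the mean of all tested compounds plus 3 SD (cut at about 43% in these data); inactive means the rest.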
# Biological target: 5-hydroxytryptamine receptor 1A (Homo sapiens) (UniProt P08908)
# Test: human 5-HT1a receptor antagonists, primary screen, cell-based, CHO, Ga15 NFAT-bla reporter (AID 612);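 further: receptor stimulated by 5-CT agonist at 100 nM near EC80; beta-lactamase reporter measured by ratiometric fluorescence of a cleavable substrate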
# Details: CHO 5-HT1a Ga15 NFAT-bla reporter, antagonist mode; at 10 µM; stronger effect = higher value
# Sequence of 5-hydroxytryptamine receptor 1A (Homo sapiens) (P08908 whole entry, looked up): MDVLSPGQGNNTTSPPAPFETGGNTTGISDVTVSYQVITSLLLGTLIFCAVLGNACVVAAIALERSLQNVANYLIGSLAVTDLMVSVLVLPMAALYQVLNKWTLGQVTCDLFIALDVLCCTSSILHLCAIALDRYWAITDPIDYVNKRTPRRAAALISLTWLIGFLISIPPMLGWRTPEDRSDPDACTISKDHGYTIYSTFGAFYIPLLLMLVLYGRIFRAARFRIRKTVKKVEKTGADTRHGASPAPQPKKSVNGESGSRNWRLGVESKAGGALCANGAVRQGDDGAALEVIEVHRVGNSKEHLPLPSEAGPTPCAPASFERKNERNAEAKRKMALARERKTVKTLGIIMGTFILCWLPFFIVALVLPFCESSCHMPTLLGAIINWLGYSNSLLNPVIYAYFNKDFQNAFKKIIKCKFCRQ
row,SMILES,inhibition
1,O=c1cc(CSc2ccc(Cl)cc2)nc(N2CCOCC2)[nH]1,-13.7%
2,O=C(O)c1cscn1,-20.4%
3,C=CCn1c(SCn2nnc3ccccc3c2=O)nnc1-c1ccc(Cl)cc1,-2.8%
4,O=C(OCC(O)C(O)COC(=O)c1ccccc1)c1ccccc1 (configuration not stated),-11.9%
5,COc1ccccc1N1CCN(C(=O)CN(Cc2ccc(Cl)cc2)S(C)(=O)=O)CC1,17.7%
6,CSc1cccc(NC(=O)CSc2ccccc2)c1,-10.6%
7,Cc1cc(C(=O)OCC(=O)c2c(N)n(C)c(=O)n(C)c2=O)c(C)o1,-7.9%
8,COc1ccc(S(=O)(=O)N2CCOCC2)cc1C(=O)Nc1nc2ccccc2s1,-17.7%
9,COc1ccccc1-n1nnnc1S(=O)(=O)Cc1ccc(Cl)cc1,82.7% (active)
10,Cc1ccc(-n2nc3c(c2NC(=O)c2ccc4c(c2)OCO4)CSC3)c(C)c1,9%
11,CCOCCCN1C(=O)CN(C2CCCCC2)C(=O)C1c1ccc(OCC)c(OC)c1 (configuration not stated),4.5%
12,CCC(C)NC(=O)N[C@@H](CCSC)C(=O)O (some centres not stated),-11.6%
13,Cc1ccc(NC(=O)Cn2nc(C)c3ccccc3c2=O)c(C)c1,2.8%
14,CCCc1nc(SCC(=O)Nc2ccccc2OC)c2c(=O)n(C)c(=O)n(C)c2n1,10.8%
15,CC(=O)c1sc2nc(SCC(=O)N3CCCCC3)[nH]c(=O)c2c1C,-6.6%
16,O=C(NCc1ccc2c(c1)OCO2)C1CCCN(S(=O)(=O)c2cccs2)C1 (configuration not stated),-2.9%
17,c1ccc(-c2cn3cccnc3n2)cc1,-0.3%
18,CCOC(=O)C1(Cc2ccc(O)cc2)NC(c2ccccc2F)C2C(=O)N(C)C(=O)C21 (configuration not stated),6.2%
19,O=C(CN1CCOCC1)Nc1c2c(nc3c1CCC3)CCC2,2.1%
20,CC(C)NS(=O)(=O)c1ccc(CCC(=O)N2CCOCC2)cc1,-10.5%
21,O=C(CSCc1cccs1)N1CCCC1,-5.9%
22,CC1CSc2nnc(CCc3ccccc3)n21 (configuration not stated),5.7%
23,COc1cc2c(cc1OC)C(c1ccc(C)o1)CC(=O)N2 (configuration not stated),30.2%
24,CCOc1ccc(N(CC(=O)NCc2ccc(OC)cc2)S(=O)(=O)c2c(C)noc2C)cc1,3.7%
25,O=S(=O)(c1ccc(Sc2nnc3ccccn23)nc1)N1CCOCC1,-7.8%

row,SMILES,inhibition
1,CC(=O)C1C(c2cccc(Oc3ccccc3)c2)NC(=O)NC1(O)C(F)(F)F (configuration not stated),-16.2%
2,CN1C(=O)c2ccccc2C(C(=O)NCCCN2CCCC2)C1c1c[nH]c2ccccc12 (configuration not stated),-6.4%
3,CCOC(=O)C1CCN(Cc2coc3ccc(Cl)cc3c2=O)CC1,5%
4,O=S(=O)(Nc1nccs1)c1ccc2c(c1)OCCO2,-0.3%
5,CC(=NC1CCN(Cc2ccccc2)CC1)c1c(O)[nH]c(=O)[nH]c1=O,-6.7%
6,CCOC(=O)CSc1nc2c(c(=O)n(C)c(=O)n2C)n1Cc1ccccc1F,-3.1%
7,CC1CCN(c2oc(-c3ccccc3F)nc2C#N)CC1,13.1%
8,Cc1noc(C)c1S(=O)(=O)N(CC(=O)Nc1ccc2c(c1)OCCO2)c1ccc(C(C)C)cc1,2%
9,COC(=O)c1ccc(NC(=O)CSc2nnc(Cc3cccn3C)n2-c2ccc(F)cc2)cc1,3.3%
10,COc1ccc(OC)c(C(c2nnnn2C(C)(C)C)N2CCc3ccccc3C2)c1 (configuration not stated),48.2% (active)
11,CCOc1cc(C(=O)N2CCc3cc(OC)c(OC)cc3C2)ccc1OC(F)F,60.5% (active)
12,COc1ccc(OC)c(S(=O)(=O)N(C)CC(=O)N2CCN(c3ccccc3)CC2)c1,-11.1%
13,CCOC(=O)CN1CC23C=CC(O2)C(C(=O)Nc2ccc(F)cc2)C3C1=O (configuration not stated),-5.1%
14,O=C(CN1CCOc2ccccc21)N1CCC(Cc2ccccc2)CC1,4.5%
15,Cc1cccc(NC(=O)c2ccccc2NC(=O)C(C)(C)C)n1,1.6%
16,O=C(/C(=N\O)n1cncn1)c1ccc(Br)cc1Br,-1.8%
17,O=C(Cn1cnc2c(nnn2Cc2ccc(F)cc2)c1=O)NCc1ccc2c(c1)OCO2,2%
18,CCCC(=O)NC(C)C(c1cccs1)N1CCN(c2ccccc2)CC1 (configuration not stated),16.9%
19,COc1ccc(C(C(O)C(=O)c2c[nH]c3ccccc23)N2CCN(c3ccccc3)CC2)cc1 (configuration not stated),43.9% (active)
20,Cc1ccccc1Nc1nc(N)nc(CN2CCN(c3ccccn3)CC2)n1,2%
21,COC(=O)c1ccc(CSc2nncn2C)cc1,-0.1%
22,O=C(COc1ccc(S(=O)(=O)NCCc2ccccc2)cc1)N1CCCC1,-0.2%
23,COC(=O)Cc1c(C)c2ccc(OCC(=O)NCc3ccc4c(c3)OCO4)cc2oc1=O,12.5%
24,c1ccc(-n2ncc3c2ncn2c(C4CCCCC4)nnc32)cc1,-3.1%
25,Cc1ccc(CNC(=O)CCCNC(=O)c2ccc(Cl)cc2)n1C,-4.8%

row,SMILES,inhibition
1,CC12CN(Cc3ccccc3)CC(C)(CN(Cc3ccccc3)C1)C2=NO,50.1% (active)
2,CCCCn1c(SCC(=O)N2CCC(C(=O)OCC)CC2)nc2cc(S(N)(=O)=O)ccc21,5.5%
3,O=C(CC(NS(=O)(=O)c1ccc(Cl)cc1)c1ccco1)NC1CCCC1 (configuration not stated),7.3%
4,COc1cc(C2C(C(=O)c3ccc(C)o3)=C(O)C(=O)N2CCc2ccccc2)ccc1O (configuration not stated),-1.1%
5,c1csc(CN2CCN(Cc3cccs3)C2c2cccs2)c1,78.7% (active)
6,COc1ccccc1N1CCN(Cc2nnnn2CCc2ccccc2)CC1,5.1%
7,Cc1cc(NC(=O)CCC(=O)N(c2cccc(F)c2)C(C(=O)NC2CCCC2)c2ccncc2)no1 (configuration not stated),-3.5%
8,Cc1cc(C(=O)Nc2c(C)n(C)n(-c3ccccc3)c2=O)cs1,5.4%
9,COc1ccc(CCN(C)CCN2C(=O)c3ccccc3C2=O)cc1OC,-14.2%
10,COc1ccc2c(c1)CCc1c(C(=O)N3CCc4ccccc4C3)noc1-2,-3.2%
11,Nc1nonc1-c1nc2ccccc2n1CCC(=O)O,-21.2%
12,CS(=O)(=O)c1ccc2nc(NC(=O)C3C4C=CC(C4)C3C(=O)O)sc2c1 (configuration not stated),-0.7%
13,CCOC(=O)c1ccc(N2C(=O)CC(N3CC(C)OC(C)C3)C2=O)cc1 (configuration not stated),14%
14,O=C(C1CC1)N1CCN=C1SCc1ccc(Cl)cc1,13%
15,COc1ncnc2sc3c(c12)CCCC3,10.5%
16,CCOc1ccc2[nH]c(=O)c(C(c3nnnn3CCOC)N3CCOCC3)cc2c1 (configuration not stated),-1.9%
17,COCCOC(=O)C1=C(C)N=c2s/c(=C\c3cccs3)c(=O)n2C1c1cccs1 (configuration not stated),6.2%
18,O=C(Nc1ccc(-c2nnc(-c3ccccc3)o2)cc1)c1ccc(Br)o1,-16.4%
19,CC(=O)c1c(N)n(C)c(=O)n(C)c1=O,1.2%
20,COc1cc(Cl)c(S(=O)(=O)n2cnc(C)c2)cc1Cl,-7.5%
21,C/C(=N\O)C1(C)N(O)C(C)(C)C(c2ccc(Br)cc2)=[N+]1[O-] (configuration not stated),-14.2%
22,O=C(CCc1ccccc1)Nc1cccc(-c2nnc(-c3ccco3)o2)c1,10%
23,COc1cc(OC)c(NC(=O)c2ccc(Br)o2)cc1Cl,5.1%
24,Cc1ccc(S(=O)(=O)N2CCOCC2)cc1C(=O)NCc1ccc(F)cc1,3.3%
25,CN(CCCNC(=O)CN1C(=O)CC(C)(C)S(=O)(=O)c2ccccc21)C1CCCCC1,-7.9%

row,SMILES,inhibition
1,C/C(CC(O)(/C=N/O)c1ccccc1)=N\O (configuration not stated),7.7%
2,CCOC(=O)c1cnc(-n2nc(C)cc2C)nc1Nc1cccc(C(C)=O)c1,12.1%
3,O=C(CSc1nnc(-c2cnccn2)n1Cc1ccco1)c1ccc(Cl)c(Cl)c1,9.1%
4,CCOC(=O)CSc1nnc(CNC(=O)c2ccco2)n1-c1ccc(F)cc1,5.9%
5,O=C(O)CCN1C(=O)CC2(CCCCC2)C1=O,6.3%
6,CC1=C(C(=O)OC2CCCCC2)C(c2cccnc2)n2ncnc2N1 (configuration not stated),-5%
7,C/C(=C\C(=O)c1ccc(Br)cc1)N1CCCCC1,0.5%
8,COCCOC(=O)C1=C(C)NC(=O)CC1c1cc2c(cc1Br)OCO2 (configuration not stated),3.2%
9,CN(C)CCCn1c(N)c(C#N)c2nc(C#N)c(C#N)nc21,-28.3%
10,CCOC(=O)Cn1c2c(c(-c3ccccc3OC)cc1=O)CCCC2,17.8%
11,CCN(Cc1ccccc1)C(=O)CSc1nc(C)cc2c1C(=O)OC2,-9%
12,Fc1ccc2nc(Nc3nc4c(s3)CCCC4)sc2c1,16.8%
13,Cc1cc2c(=O)n(C)c(SCC(=O)c3cc4ccccc4o3)nc2s1,-6.7%
14,COc1nc(NCc2ccc(Cl)cc2)nc(OC)n1,-1.3%
15,CCOC(=O)CSc1nc2c(sc(=S)n2CCc2ccccc2)c(=O)n1Cc1ccco1,58.2% (active)
16,O=C(NCCN1CCOCC1)c1ccc2c(c1)ncn2C1CCCC1,-8%
17,CCSC1(SCC)N=C(N)C2(C#N)C(c3ccccc3)NC(C)=CC12C#N (configuration not stated),1.4%
18,COc1ccccc1C(=O)Oc1ccc(N2C(=O)CCC2=O)cc1,-3.5%
19,c1csc(-c2nc(-c3ccncc3)no2)c1,-12.8%
20,CC1(C)C(=O)C2(CCCCC2)C(=O)OC1c1cccs1 (configuration not stated),-2.8%
21,N#CC1=C(N)C(C#N)(C#N)[C@H](c2ccsc2)[C@H]2COCC=C12,-8.8%
22,CC(C)c1ccc(-c2nn[nH]n2)cc1,-0.6%
